# From PubChem BioAssay (NCATS)
# Inconclusive results are not listed. Entries that show only a call come without a potency. Activity calls are given as the source filed them. Unless noted, calls follow the shape of the dose curve; as a rule, active = well fitted curve in the direction sought with a large enough effect; inconclusive = small, poorly fitted or top-dose-only effect, or another doubt; inactive = no such curve, though single readings can be large; an effect the other way counts as inactive or inconclusive.
# Experiments:
# [1] = molecular target: Metallo-beta-lactamase type 2 (Klebsiella pneumoniae) (UniProt C7C422); assay: qHTS to identify inhibitors of the New Delhi Metallo-beta-lactamase (NDM): assay validation screen against the NCATS LOPAC Collection (AID 1794843);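 also: nitrocefin turnover by NDM-1 measured as 485 nm absorbance at plateau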
# Metallo-beta-lactamase type 2 (Klebsiella pneumoniae), sequence (C7C422 whole entry, looked up): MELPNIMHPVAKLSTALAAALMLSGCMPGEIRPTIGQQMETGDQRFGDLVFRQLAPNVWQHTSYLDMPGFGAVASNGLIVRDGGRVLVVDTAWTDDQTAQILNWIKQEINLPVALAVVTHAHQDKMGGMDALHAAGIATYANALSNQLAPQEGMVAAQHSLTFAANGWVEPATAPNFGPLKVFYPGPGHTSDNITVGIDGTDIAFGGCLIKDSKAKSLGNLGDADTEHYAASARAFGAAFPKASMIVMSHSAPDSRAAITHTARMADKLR
# How it was run: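 Enzyme 2 nM final, 50 mM HEPES pH 7.0, 1 uM ZnSO4, 0.01% Tween20; cpds in DMSO, preincub w/ enzyme; + nitrocefin (50 uM stock); A485 at plateau; no-enzyme column as blank.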
# [2] = molecular target: Glutathione peroxidase 1 (Homo sapiens) (UniProt P07203); assay: Primary qHTS Assay for Inhibitors of Recombinant Selenoprotein Glutathione Peroxidase 1 (GPX1) (AID 1845191); also: nearly all actives have a fitted effect of over 65% in size
# Glutathione peroxidase 1 (Homo sapiens), sequence (P07203 whole entry, looked up): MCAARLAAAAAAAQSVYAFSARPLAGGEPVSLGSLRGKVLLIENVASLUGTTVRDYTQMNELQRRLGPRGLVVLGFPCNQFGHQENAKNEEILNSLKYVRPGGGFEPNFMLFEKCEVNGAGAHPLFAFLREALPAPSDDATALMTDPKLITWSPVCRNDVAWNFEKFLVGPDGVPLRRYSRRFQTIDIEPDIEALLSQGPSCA
# How it was run: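 10 nM GPX1 + cpd, 30 min RT; start w/ 1 mM GSH, 0.5 mM cumene hydroperoxide, 0.5 mM NADPH, 100 nM GR, 0.01% BSA; buffer 50 mM Tris-HCl pH 7.5, 2 mM EDTA, 150 mM NaCl; Fl 340/450, 0 & 15 min.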
# [3] = molecular target: Phospholipid hydroperoxide glutathione peroxidase GPX4 (Homo sapiens) (UniProt P36969); assay: Primary qHTS Assay for Inhibitors of Recombinant Selenoprotein Glutathione Peroxidase 4 (GPX4) (AID 1845192); also: nearly all actives have a fitted effect of over 65% in size
# Phospholipid hydroperoxide glutathione peroxidase GPX4 (Homo sapiens), sequence (P36969 whole entry, looked up): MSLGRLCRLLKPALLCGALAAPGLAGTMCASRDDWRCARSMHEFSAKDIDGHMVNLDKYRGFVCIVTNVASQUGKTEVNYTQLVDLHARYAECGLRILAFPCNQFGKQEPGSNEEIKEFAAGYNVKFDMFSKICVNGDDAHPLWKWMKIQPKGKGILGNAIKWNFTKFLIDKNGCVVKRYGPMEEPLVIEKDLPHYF
# How it was run: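 NADPH consumption, followed by fluorescence at 340/450 nm between 0 and 15 min, reports GPX4 activity via coupled glutathione reductase (100 nM). Enzyme 200 nM was pre-exposed to compound 30 min; 0.5 mM cumene hydroperoxide and 1 mM GSH served as substrates.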
# [4] = molecular target: Catechol O-methyltransferase (Homo sapiens) (UniProt P21964); assay: Confirmatory Screen for Target Class Profiling of Small Molecule Inhibitors of Methyltransferases (AID 1745852; calls by dose curve; also: potency is read from the fitted curve at half-maximal effect); conditions: MTase-Glo luminescence, SAH detection, recombinant enzyme; measured here: COMT max response; stronger effect = lower value
# Catechol O-methyltransferase (Homo sapiens), sequence (P21964 whole entry, looked up): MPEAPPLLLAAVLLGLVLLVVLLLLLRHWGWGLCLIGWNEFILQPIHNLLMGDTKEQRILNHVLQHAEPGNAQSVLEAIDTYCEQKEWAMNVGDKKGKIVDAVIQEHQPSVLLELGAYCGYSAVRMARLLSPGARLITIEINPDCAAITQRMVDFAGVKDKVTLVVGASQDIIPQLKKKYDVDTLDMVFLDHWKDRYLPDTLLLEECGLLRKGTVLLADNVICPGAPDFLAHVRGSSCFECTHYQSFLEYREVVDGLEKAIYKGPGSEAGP
# [5] = molecular target: Guanidinoacetate N-methyltransferase (Homo sapiens) (UniProt Q14353); assay: as above; conditions: MTase-Glo luminescence, SAH detection, recombinant enzyme; activity change, negative = inhibition: at 57.3 µM (top of the series) unless noted
# [6] = molecular target: Nicotinamide N-methyltransferase (Homo sapiens) (UniProt P40261); assay: as above; conditions: MTase-Glo luminescence, SAH detection, recombinant enzyme; measured here: NNMT max response; stronger effect = lower value
# Nicotinamide N-methyltransferase (Homo sapiens), sequence (P40261 whole entry, looked up): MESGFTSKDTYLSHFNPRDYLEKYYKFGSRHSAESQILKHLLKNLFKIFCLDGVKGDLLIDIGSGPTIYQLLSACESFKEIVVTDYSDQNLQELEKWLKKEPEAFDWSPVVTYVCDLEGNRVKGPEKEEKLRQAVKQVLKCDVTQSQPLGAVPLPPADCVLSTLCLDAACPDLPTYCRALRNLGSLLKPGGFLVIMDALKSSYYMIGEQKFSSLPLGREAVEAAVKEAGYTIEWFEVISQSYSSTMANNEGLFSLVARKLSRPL
# [7] = molecular target: Phenylethanolamine N-methyltransferase (Homo sapiens) (UniProt P11086); assay: as above; conditions: MTase-Glo luminescence, SAH detection, recombinant enzyme; measured here: PNMT max response; stronger effect = lower value
# Phenylethanolamine N-methyltransferase (Homo sapiens), sequence (P11086 whole entry, looked up): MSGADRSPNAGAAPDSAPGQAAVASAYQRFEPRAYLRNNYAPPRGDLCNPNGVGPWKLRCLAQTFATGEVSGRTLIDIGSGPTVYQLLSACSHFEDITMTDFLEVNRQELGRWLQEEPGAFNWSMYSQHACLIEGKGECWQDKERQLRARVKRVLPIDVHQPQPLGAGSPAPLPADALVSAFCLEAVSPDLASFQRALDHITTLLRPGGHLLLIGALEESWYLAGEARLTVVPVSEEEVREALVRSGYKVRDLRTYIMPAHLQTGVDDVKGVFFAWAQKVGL
# [8] = NCATS anti-infectives library activity on HEK293 viability as a counter-qHTS vs the C. elegans viability qHTS (AID 1745854)
# How it was run: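 HEK293 cells, 1500 per well, exposed 24 hr at 37C in 5% CO2 to compounds in a 1:5 titration, up to 41.7 uM final. Viability read as CellTiter-Glo luminescence after 10 min at room temperature.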
# [9] = molecular target: Nuclear receptor subfamily 1 group I member 3 (Homo sapiens) (UniProt Q14994); assay: Primary qHTS for antagonist of constitutive androstane receptor (CAR) against the NCATS DSHEA and TCM libraries (AID 1794836);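 also: HepG2 cells stably expressing hCAR with CYP2B6 luciferase reporter stimulated by CITCO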
# Nuclear receptor subfamily 1 group I member 3 (Homo sapiens), sequence (Q14994 whole entry, looked up): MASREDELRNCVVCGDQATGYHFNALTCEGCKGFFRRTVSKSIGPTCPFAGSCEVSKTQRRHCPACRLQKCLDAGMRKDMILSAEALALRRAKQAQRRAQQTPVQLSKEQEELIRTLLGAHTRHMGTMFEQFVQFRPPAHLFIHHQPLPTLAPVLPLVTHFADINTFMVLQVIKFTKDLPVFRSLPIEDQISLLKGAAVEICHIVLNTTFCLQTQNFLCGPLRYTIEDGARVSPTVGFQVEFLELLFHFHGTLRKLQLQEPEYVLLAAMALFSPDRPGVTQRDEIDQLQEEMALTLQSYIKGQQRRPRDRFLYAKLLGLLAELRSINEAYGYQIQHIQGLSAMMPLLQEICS
# How it was run: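 Antagonist mode: CAR reporter luminescence (ONE-Glo) in HepG2-CYP2B6-hCAR cells stimulated with 48 uM CITCO (final) over 24 h at 37 C, compounds titrated; viability read first by CellTiter-Fluor fluorescence.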
# [10] = Viability counterscreen for antagonist of constitutive androstane receptor (CAR) against the NCATS DSHEA and TCM libraries (AID 1794837);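 also: compound exposure lasted 24 h before viability reading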
# How it was run: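 Cells: HepG2 line carrying CYP2B6 reporter and hCAR, seeded and attached 5 h. Then pin-transferred test substances plus agonist CITCO at 48 uM final; 24 h incubation; fluorogenic viability reagent, 1 h.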
# [11] = Viability counterscreen for agonist of constitutive androstane receptor (CAR) against the NCATS DSHEA and TCM libraries (AID 1794838);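 also: HepG2 cells with CYP2B6 reporter and hCAR plus 0.75 µM PK11195 antagonist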
# How it was run: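 Cell health was measured as CellTiter-Fluor signal in HepG2-CYP2B6-hCAR cells treated for 24 h with substances alongside the hCAR antagonist PK11195 (0.75 uM final).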
# [12] = molecular target: Nuclear receptor subfamily 1 group I member 3 (Homo sapiens) (UniProt Q14994); assay: Primary qHTS for agonist of constitutive androstane receptor (CAR) against the NCATS DSHEA and TCM libraries (AID 1794839);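 also: HepG2 cells expressing human CAR with a CYP2B6 reporter plus PK11195 antagonist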
# How it was run: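 qHTS, agonist mode: HepG2-CYP2B6-hCAR, 2,500 cells/well, 5 h attach; cpds + PK11195 0.75 µM final; 24 h, 37 °C, 5% CO2. Readouts: CellTiter-Fluor (405/540 nm), then ONE-Glo luminescence.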
# [13] = HepG2 viability counterscreen (readout 2: ATP content) against the NCATS DSHEA and TCM libraries (AID 1794840)
# How it was run: (§1)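 Same wells read twice: first fluorescence from cleaved GF-AFC substrate (25 uM final, 30 min, 37C) for live-cell protease, then CellTiter-Glo luminescence after 30 min at room temperature for ATP. HepG2 cells were exposed ~24 h to substances.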
# [14] = HepG2 viability counterscreen (readout 1: protease activity) against the NCATS DSHEA and TCM libraries (AID 1794841);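 also: cells exposed to compounds for about 24 h before the protease read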
# How it was run: as §1
# [15] = NCATS anti-infectives library activity on the primary C. elegans qHTS viability assay (AID 1745855; calls by dose curve; also: potency is read from the fitted curve at half-maximal effect)
# How it was run: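 Viability is taken from GFP fluorescence of PE254-GFP-FLuc C. elegans imaged by laser cytometry over 7 days. Ten L1 worms per well grow at 21 °C on TOP10 E. coli capsules with titrated compound; levamisole marks toxicity.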
smiles,measurement,setting,value
C[C@@H]1O[C@@H](O[C@H]2C[C@@H](O)[C@]3(CO)[C@@H]4C(CC[C@]3(O)C2)[C@@]2(O)CC[C@H]([C@@H]3COC(=O)C3)[C@@]2(C)C[C@H]4O)[C@H](O)[C@H](O)[C@H]1O (some centres undefined),Potency,[1],inactive
NC(N)=Nc1ccc2[nH]c3c(c2c1)C[C@@]1(O)[C@H]2Cc4ccc(O)c5c4[C@@]1(CCN2CC1CC1)[C@H]3O5,Potency,[1],inactive
same,Potency,[2],inactive
CCCN(CCC)C1CCc2cccc(O)c2C1 (centres undefined),Potency,[1],inactive
same,Potency,[2],inactive
same,Potency,[3],inactive
CNc1ccc2oc(C[C@H]3O[C@@]4(CC[C@H]3C)O[C@H]([C@H](C)C(=O)c3ccc[nH]3)[C@H](C)C[C@H]4C)nc2c1C(=O)O,activity,[4],-3.19%
same,Potency,[5],34.3 µM (active)
same,activity,[6],-35.2%
same,activity,[7],-4.07%
same,Potency,[2],inactive
same,Potency,[3],inactive
C[C@]12Cc3cn4c(nc3C=C1CCC1C2CC[C@@]2(C)[C@H]1CC[C@@]2(O)C#N)nc1ccccc14 (some centres undefined),activity,[4],-23.1%
same,Potency,[5],0.611 µM (active)
same,activity,[6],-35.3%
same,activity,[7],-11.6%
same,Potency,[1],inactive
same,Potency,[2],inactive
same,Potency,[3],inactive
NC(C(=O)O)c1cc(=O)[nH]o1 (centres undefined),Potency,[1],inactive
same,Potency,[2],inactive
same,Potency,[3],inactive
CCS(=O)(=O)Nc1cccc(C(=C2CCCCC2)c2cnc[nH]2)c1,Potency,[1],inactive
same,Potency,[2],inactive
C#CCN[C@H](C)Cc1ccccc1,Potency,[1],inactive
same,Potency,[2],inactive
same,Potency,[3],inactive
CC(Cc1ccc(OCC(=O)O)cc1)NCC(O)c1cccc(Cl)c1 (centres undefined),Potency,[1],inactive
same,Potency,[2],inactive
Nc1cc2c(ncn2CCOCP(=O)(O)O)c(=O)[nH]1,Potency,[1],inactive
same,Potency,[2],inactive
same,Potency,[3],inactive
Cc1sc2ccccc2c1CC1=NCCN1,activity,[4],6.03%
same,"activity change, negative = inhibition",[5],4.23%
same,activity,[6],-6.99%
same,activity,[7],-30.1%
same,Potency,[2],inactive
same,Potency,[3],inactive
COC(=O)N1CCN(C(=O)Cc2ccc(Cl)c(Cl)c2)C(CN2CCCC2)C1 (centres undefined),Potency,[1],inactive
same,Potency,[2],inactive
CCCN(CCC)C1Cc2cc(OC)c(OC)cc2C1,Potency,[1],inactive
same,Potency,[2],inactive
same,Potency,[3],inactive
C[N+](C)(C)CC#CCN1CCCC1=O,Potency,[1],inactive
same,Potency,[2],inactive
same,Potency,[3],inactive
CC(C)NP(=O)(NC(C)C)OP(=O)(NC(C)C)NC(C)C,Potency,[1],inactive
same,Potency,[2],inactive
same,Potency,[3],inactive
NCCc1ccc(S(=O)(=O)F)cc1,outcome,[8],inactive
same,Potency,[1],inactive
same,Potency,[2],inactive
same,Potency,[3],inactive
NC(N)=NOCC[C@H](N)C(=O)O,Potency,[1],inactive
same,Potency,[2],inactive
same,Potency,[3],inactive
CCNC(=O)[C@H]1O[C@@H](n2cnc3c(N)ncnc32)[C@H](O)[C@@H]1O,Potency,[1],inactive
same,Potency,[2],inactive
O=C1CC[C@@]2(O)C3Cc4ccc(O)c5c4C2(CCN3CC2CC2)[C@H]1O5 (some centres undefined),Potency,[1],inactive
same,Potency,[2],inactive
CC(C)(O)[C@@H]1C2OC(=O)[C@@H]1[C@]1(O)C[C@H]3O[C@]34C(=O)O[C@H]2[C@]14C (tested in a mixture with another compound),Potency,[1],inactive
same,Potency,[2],inactive
same,Potency,[3],inactive
COc1ccc2[nH]cc(CCN)c2c1,Potency,[1],inactive
same,Potency,[2],inactive
O=C/C=C/c1ccccc1,outcome,[9],inactive
same,outcome,[10],inactive
same,outcome,[11],inactive
same,outcome,[12],inactive
same,outcome,[13],inactive
same,outcome,[14],inactive
same,Potency,[2],inactive
same,Potency,[3],inactive
O=[N+]([O-])c1ccc2nc(N3CCNCC3)ccc2c1,Potency,[1],inactive
same,Potency,[2],inactive
same,Potency,[3],inactive
COc1ccc2c(c1)C13CCCCC1C(C2)N(C)CC3 (centres undefined),Potency,[1],inactive
same,Potency,[2],inactive
O=c1c2ccccc2[se]n1-c1ccccc1,Potency,[15],18.3 µM (active)
CN1C2CCC1CC(OC(c1ccccc1)c1ccccc1N)C2 (centres undefined),Potency,[1],inactive
CCCCCOc1cc2c(cc1-c1cc(/C=C/C(=O)O)ccc1O)C(C)(C)CCC2(C)C,activity,[4],-5.76%
same,"activity change, negative = inhibition",[5],-6.96%
same,activity,[6],-28.2%
same,activity,[7],0.0952%
same,Potency,[3],inactive
CNC(C)C(O)c1ccc(O)cc1 (centres undefined),outcome,[9],inactive
same,outcome,[10],inactive
same,outcome,[11],inactive
same,outcome,[12],inactive
same,outcome,[13],inactive
same,outcome,[14],inactive
CN(C(=O)Cc1ccc(Cl)c(Cl)c1)C(CN1CCCC1)c1cccc(OCC(=O)O)c1 (centres undefined),Potency,[1],inactive
same,Potency,[2],inactive
same,Potency,[3],inactive
CC12NC(Cc3ccccc31)c1ccccc12 (centres undefined),Potency,[1],inactive
same,Potency,[2],inactive
CCn1cnc2c(Nc3cccc(Cl)c3)nc(N[C@@H]3CCCC[C@@H]3N)nc21,activity,[4],7.4%
same,"activity change, negative = inhibition",[5],4.82%
same,activity,[6],-17.5%
same,activity,[7],1.09%
same,Potency,[1],inactive
same,Potency,[3],inactive
O=Cc1ccco1,outcome,[13],inactive
same,outcome,[14],inactive
